# Several values for one entry are separate records, joined by “and”; a condition that tells them apart may be missing. Identical values can stand only once. In all, about 5,500 compounds went through this assay and about 2,000 (36%) were called active. Another 18% or so got no clear call; they are omitted. Cut-off read from the data, not from the text of the source: active = normalized growth mostly below about 0.91 (no sharp cut-off); inconclusive = no clear call, values can overlap the other calls; inactive = mostly above about 0.92. The list shows a part of the results.
# Assay: chemical genetic growth profiling, strain panel (AID 1159580);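 note: tested at 20 µM; growth read once vehicle control cultures reached saturation at 30 °C; 1 = growth at the plate median or of vehicle wells; lower values mean less growth of the strain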
# Conditions: S. cerevisiae deletion strains, growth OD
structure (smiles),measurement,setting,value
COc1ccc(/C=C/c2cc(O)cc(O)c2)cc1,normalized growth,"locus YAL021C, strain ccr4, stronger effect = lower value",0.984 (inactive)
same,normalized growth,"locus YAL026C, strain drs2, stronger effect = lower value",1.01 (inactive)
same,normalized growth,"locus YAL030W, strain snc1, stronger effect = lower value",1.01 (inactive)
same,normalized growth,"locus YBL061C, strain skt5, stronger effect = lower value",1.01 (inactive)
same,normalized growth,"locus YBR009C, strain hhf1, stronger effect = lower value",1 (inactive)
same,normalized growth,"locus YBR021W, strain FUR4, stronger effect = lower value",0.949 (inactive)
same,normalized growth,"locus YBR023C, strain chs3, stronger effect = lower value",1 (inactive)
same,normalized growth,"locus YBR171W, strain sec66, stronger effect = lower value",1.02 (inactive)
same,normalized growth,"locus YBR229C, strain ROT2, stronger effect = lower value",0.978 (inactive)
same,normalized growth,"locus YBR231C, strain swc5, stronger effect = lower value",1 (inactive)
same,normalized growth,"locus YBR279W, strain paf1, stronger effect = lower value",1 (inactive)
same,normalized growth,"locus YCL011C, strain gbp2, stronger effect = lower value",0.991 (inactive)
same,normalized growth,"locus YCL016C, strain dcc1, stronger effect = lower value",1 (inactive)
same,normalized growth,"locus YCL029C, strain bik1, stronger effect = lower value",0.931 (inactive)
same,normalized growth,"locus YCL061C, strain MRC1, stronger effect = lower value",0.999 (inactive)
same,normalized growth,"locus YCL069W, strain vba3, stronger effect = lower value",1.01 (inactive)
same,normalized growth,"locus YCR088W, strain abp1, stronger effect = lower value",1 (inactive)
same,normalized growth,"locus YDL005C, strain med2, stronger effect = lower value",1.01 (inactive)
same,normalized growth,"locus YDL035C, strain GPR1, stronger effect = lower value",0.868 (inactive)
same,normalized growth,"locus YDL040C, strain nat1, stronger effect = lower value",1.01 (inactive)
same,normalized growth,"locus YDL074C, strain BRE1, stronger effect = lower value",0.725 (active)
same,normalized growth,"locus YDL101C, strain DUN1, stronger effect = lower value",0.949 (inactive)
same,normalized growth,"locus YDL134C, strain PPH21, stronger effect = lower value",0.895 (inactive)
same,normalized growth,"locus YDL185W, strain tfp1, stronger effect = lower value",0.976 (inactive)
same,normalized growth,"locus YDL192W, strain arf1, stronger effect = lower value",0.729 (active)
same,normalized growth,"locus YDR001C, strain nth1, stronger effect = lower value",1.01 (inactive)
same,normalized growth,"locus YDR069C, strain doa4, stronger effect = lower value",1.02 (inactive)
same,normalized growth,"locus YDR101C, strain arx1, stronger effect = lower value",0.878 (active)
same,normalized growth,"locus YDR137W, strain rgp1, stronger effect = lower value",1.02 (inactive)
same,normalized growth,"locus YDR159W, strain sac3, stronger effect = lower value",1.01 (inactive)
same,normalized growth,"locus YDR162C, strain NBP2, stronger effect = lower value",0.866 (inactive)
same,normalized growth,"locus YDR195W, strain ref2",1.06 (inactive)
same,normalized growth,"locus YDR297W, strain sur2, stronger effect = lower value",1 (inactive)
same,normalized growth,"locus YDR318W, strain mcm21, stronger effect = lower value",0.919 (inactive)
same,normalized growth,"locus YDR334W, strain swr1, stronger effect = lower value",1.02 (inactive)
same,normalized growth,"locus YDR335W, strain msn5, stronger effect = lower value",0.999 (inactive)
same,normalized growth,"locus YDR388W, stronger effect = lower value",0.962 (inactive)
same,normalized growth,"locus YDR392W, strain spt3, stronger effect = lower value",0.982 (inactive)
same,normalized growth,"locus YDR502C, strain sam2, stronger effect = lower value",0.846 (active)
same,normalized growth,"locus YEL003W, strain gim4, stronger effect = lower value",1.01 (inactive)
same,normalized growth,"locus YEL037C, strain rad23, stronger effect = lower value",1.01 (inactive)
same,normalized growth,"locus YEL061C, strain CIN8 (second series), stronger effect = lower value",1.01 (inactive)
same,normalized growth,"locus YEL061C, strain CIN8, stronger effect = lower value",0.864 (active)
same,normalized growth,"locus YER015W, strain faa2, stronger effect = lower value",0.998 (inactive)
same,normalized growth,"locus YER016W, strain bim1, stronger effect = lower value",1.01 (inactive)
same,normalized growth,"locus YER110C, stronger effect = lower value",0.956 (inactive)
same,normalized growth,"locus YER111C, strain swi4, stronger effect = lower value",1.01 (inactive)
same,normalized growth,"locus YER155C, strain BEM2 (second series), stronger effect = lower value",1 (inactive)
same,normalized growth,"locus YER155C, strain BEM2, stronger effect = lower value",0.945 (inactive)
same,normalized growth,"locus YER167W, strain BCK2, stronger effect = lower value",0.872 (active)
same,normalized growth,"locus YFR010W, strain ubp6, stronger effect = lower value",1.01 (inactive)
same,normalized growth,"locus YGL078C, strain dbp3, stronger effect = lower value",0.946 (inactive)
same,normalized growth,"locus YGL086W, strain mad1, stronger effect = lower value",0.854 (active)
same,normalized growth,"locus YGL167C, strain pmr1, stronger effect = lower value",1.01 (inactive)
same,normalized growth,"locus YGL173C, strain kem1, stronger effect = lower value",1.02 (inactive)
same,normalized growth,"locus YGL227W, strain vid30, stronger effect = lower value",1.01 (inactive)
same,normalized growth,"locus YGL240W, strain doc1, stronger effect = lower value",1 (inactive)
same,normalized growth,"locus YGL248W, strain PDE1, stronger effect = lower value",0.907 (inactive)
same,normalized growth,"locus YGL253W, strain hxk2, stronger effect = lower value",1.01 (inactive)
same,normalized growth,"locus YGR078C, strain PAC10, stronger effect = lower value",0.803 (active)
same,normalized growth,"locus YGR135W, strain pre9, stronger effect = lower value",0.86 (active)
same,normalized growth,"locus YGR252W, strain gcn5, stronger effect = lower value",0.687 (active)
same,normalized growth,"locus YHR013C, strain ard1, stronger effect = lower value",1 (inactive)
same,normalized growth,"locus YHR027C, strain rpn1, stronger effect = lower value",0.998 (inactive)
same,normalized growth,"locus YHR030C, strain SLT2, stronger effect = lower value",0.863 (active) and 1.04 (inactive)
same,normalized growth,"locus YHR079C, strain IRE1 (second series), stronger effect = lower value",0.974 (inactive)
same,normalized growth,"locus YHR079C, strain IRE1, stronger effect = lower value",1.01 (inactive)
same,normalized growth,"locus YHR094C, strain hxt1, stronger effect = lower value",0.96 (inactive)
same,normalized growth,"locus YHR129C, strain ARP1, stronger effect = lower value",0.857 (active)
same,normalized growth,"locus YHR142W, strain chs7, stronger effect = lower value",0.99 (inactive)
same,normalized growth,"locus YHR200W, strain rpn10, stronger effect = lower value",0.879 (active)
same,normalized growth,"locus YIL066C, strain RNR3, stronger effect = lower value",0.841 (active)
same,normalized growth,"locus YIL073C, strain SPO22, stronger effect = lower value",0.896 (inactive)
same,normalized growth,"locus YIL125W, strain kgd1, stronger effect = lower value",0.955 (inactive)
same,normalized growth,"locus YIR030C, strain dcg1, stronger effect = lower value",0.957 (inactive)
same,normalized growth,"locus YJL092W, strain hpr5, stronger effect = lower value",1.01 (inactive)
same,normalized growth,"locus YJL095W, strain BCK1 (second series), stronger effect = lower value",1.01 (inactive)
same,normalized growth,"locus YJL095W, strain BCK1, stronger effect = lower value",0.709 (active) and 0.967 (inactive)
same,normalized growth,"locus YJL115W, strain asf1, stronger effect = lower value",1.01 (inactive)
same,normalized growth,"locus YJL129C, strain trk1, stronger effect = lower value",0.986 (inactive)
same,normalized growth,"locus YJL134W, strain LCB3, stronger effect = lower value",0.983 (inactive)
same,normalized growth,"locus YJL154C, strain vps35, stronger effect = lower value",1.01 (inactive)
same,normalized growth,"locus YJL164C, strain tpk1, stronger effect = lower value",0.986 (inactive)
same,normalized growth,"locus YJL166W, strain qcr8, stronger effect = lower value",1 (inactive)
same,normalized growth,"locus YJL168C, strain set2, stronger effect = lower value",0.969 (inactive)
same,normalized growth,"locus YJL187C, strain SWE1 (second series), stronger effect = lower value",0.89 (inactive)
same,normalized growth,"locus YJL187C, strain SWE1, stronger effect = lower value",0.997 (inactive)

# From PubChem BioAssay AID1159580 (chemical genetic matrix, 2015)
